Screening results from PubChem.
Pf Dd2 inh = P. falciparum Dd2 growth inhibitors, primary screen, SYBR Green fluorescence, single dose replicates | activity change, % at 10 µM | 72 h; hits give low values | 2.3% of 94,000 active; in the data active means activity change below about -80%
C diff growth = C. difficile growth inhibitors, primary screen, HTS; growth activity, negative = inhibition, % at 16 µg/mL (by protocol); 0.25% of 86,000 active; Clostridium difficile clinical isolate growth, OD600, 24 h; hits give low values;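 active means mean growth activity at or below -80% and every replicate also at or below -80%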
Numbers stand for hits; – = inactive; · = no result given. In the library only some 2.4% were active in any assay of this set; here they are far more common.

SMILES | Pf Dd2 inh | C diff growth
C[C@H](CO)N1C[C@H](C)[C@@H](CN(C)Cc2ccc(-c3ccccc3)cc2)Oc2c(NC(=O)C3CCOCC3)cccc2C1=O | – | –
COc1ccc(NC(=O)N(C)C[C@H]2Oc3c(NC(=O)CCCCCC(=O)Nc4ccccc4N)cccc3C(=O)N([C@H](C)CO)C[C@H]2C)cc1 | -87 | –
O=S(=O)(N[C@H]1CC[C@@H](CCn2cc(C3(O)CCCC3)nn2)O[C@H]1CO)c1ccc(Cl)cc1 | – | ·
CC=Cc1ccc2n(c1=O)C[C@H]1[C@H](CO)[C@@H](C(=O)NCCC)[C@@H]2N1Cc1cccnc1 (mixture of isomers) | – | –
O=C(Nc1cccc(F)c1)N1CC(=O)N2[C@H](CO)[C@H](c3ccc(C#CC4CC4)cc3)[C@H]2C1 | – | –
C[C@@H]1CCCCO[C@@H](CN(C)C(=O)Nc2ccc3c(c2)OCO3)[C@H](C)CN([C@H](C)CO)C(=O)c2cc(NC(=O)CCC(F)(F)F)ccc2O1 | – | –
Cc1ccc(S(=O)(=O)N(C)C[C@H]2OCCCC[C@@H](C)Oc3ccc(NS(=O)(=O)c4ccc(Cl)cc4)cc3C(=O)N([C@H](C)CO)C[C@H]2C)cc1 | -80 | –
C[C@@H]1CN([C@H](C)CO)C(=O)CCCn2cc(nn2)CO[C@@H]1CN(C)C | – | –
C[C@@H]1CN([C@@H](C)CO)C(=O)c2cccc(NS(=O)(=O)c3ccc(F)cc3)c2O[C@H]1CN(C)Cc1ccc(C(=O)Nc2ccccc2N)cc1 | – | –
COc1ccc(NC(=O)Nc2ccc3c(c2)C(=O)N([C@@H](C)CO)C[C@H](C)[C@H](CN(C)Cc2ccc4c(c2)OCO4)OCCCC[C@@H](C)O3)cc1 | – | –
COc1cccc(C#Cc2ccc3c(c2)O[C@H](CN(C)S(=O)(=O)c2ccccc2F)[C@H](C)CN([C@@H](C)CO)S3(=O)=O)c1 | – | –
COc1ccc(S(=O)(=O)N(C)C[C@H]2Oc3c(NC(=O)Nc4cccc5ccccc45)cccc3C(=O)N([C@H](C)CO)C[C@H]2C)cc1 | -82.6 | –
Cc1noc(C)c1NC(=O)N(C)C[C@@H]1OCCCC[C@H](C)Oc2ccc(N(C)C)cc2C(=O)N([C@H](C)CO)C[C@H]1C | – | –
COc1ccc2c3c([nH]c2c1)[C@@H](CO)N(CC1CC1)CC31CN(Cc2cc(F)ccc2F)C1 | – | –
COc1cccc(NC(=O)N[C@@H]2C=C[C@H](CC(=O)N3CCCCC3)O[C@H]2CO)c1 | – | –
CO[C@H]1CN(C)C(=O)c2cc(NC(=O)Nc3ccc(F)cc3)ccc2OC[C@@H](C)NC[C@@H]1C | – | –
CC(C)NC(=O)N(C)C[C@H]1OCCCC[C@@H](C)Oc2ccc(N(C)C)cc2C(=O)N([C@H](C)CO)C[C@H]1C | – | –
C[C@H](CO)N1C[C@H](C)[C@H](CN(C)Cc2ccc(C(=O)Nc3ccccc3N)cc2)Oc2ccc(NC(=O)Cc3ccccc3)cc2CC1=O | -87 | –
CO[C@H]1CN(C)C(=O)c2ccc(NC(=O)C3CC3)cc2OC[C@@H](C)N(Cc2ccccc2)C[C@H]1C | – | ·
Cc1ccc(S(=O)(=O)Nc2ccc3c(c2)C(=O)N([C@@H](C)CO)C[C@H](C)[C@@H](CN(C)S(=O)(=O)c2ccc(Cl)cc2)OCCCC[C@H](C)O3)cc1 | -86 | –
COc1ccc(CNC(=O)c2cc3c(c(-c4cccc(-c5cccc(C#N)c5)c4)n2)[C@H](CCO)N([S@@](=O)C(C)(C)C)C3)cc1 | – | ·
CCCNC(=O)N1CC2(CN(C(=O)C3CCC3)C2)c2c([nH]c3cc(OC)ccc23)[C@@H]1CO | -84 | –
C[C@@H]1CN([C@H](C)CO)C(=O)c2cccc(NC(=O)Nc3cccc4ccccc34)c2O[C@@H]1CN(C)S(=O)(=O)c1ccccc1 | -81.5 | –
COc1ccc2c3c(n(C)c2c1)[C@H](CO)N(Cc1ccccc1F)CC31CN(C(=O)C2CCCC2)C1 | – | –
Cc1noc(C)c1S(=O)(=O)N(C)C[C@H]1OCCCC[C@@H](C)Oc2ccc(NC(=O)C3CCCCC3)cc2C(=O)N([C@@H](C)CO)C[C@@H]1C | -82 | –
SMILES | Pf Dd2 inh | C diff growth
C[C@@H]1CCCCO[C@@H](CN(C)Cc2ccc3c(c2)OCO3)[C@@H](C)CN([C@H](C)CO)C(=O)c2cc(NC(=O)Nc3ccc(C(F)(F)F)cc3)ccc2O1 | – | –
COc1cccc(S(=O)(=O)N2CCCCN3[C@@H](CO)[C@@H](c4ccc(C#CCC(C)C)cc4)[C@@H]3C2)c1 | -84.4 | –
Cc1noc(C)c1S(=O)(=O)Nc1ccc2c(c1)C(=O)N([C@@H](C)CO)C[C@@H](C)[C@@H](CN(C)S(=O)(=O)c1ccc(Cl)cc1)OCCCC[C@H](C)O2 | -92 | –
CN1[C@H](C(=O)NC2Cc3ccccc3C2)[C@@H](CO)[C@@H]2Cn3c(ccc(C4=CCCC4)c3=O)[C@@H]21 | – | –
COc1cccc(-c2ccc(C3[C@@H]4CN(S(=O)(=O)c5ccccc5)C[C@H]3N4)cc2)c1 (some centres not stated) | – | –
C[C@H]1CN([C@@H](C)CO)C(=O)c2cc(NC(=O)Cc3cn(C)c4ccccc34)ccc2O[C@H]1CN(C)S(=O)(=O)c1ccccc1 | -91 | –
C[C@H]1CN([C@@H](C)CO)C(=O)c2cccc(NC(=O)CCCCCC(=O)Nc3ccccc3N)c2O[C@@H]1CN(C)Cc1ccc2c(c1)OCO2 | -92 | ·
COc1ccc(S(=O)(=O)N(C)C[C@H]2OCCCC[C@@H](C)Oc3ccc(NC(=O)c4ccccc4)cc3C(=O)N([C@@H](C)CO)C[C@H]2C)cc1 | – | –
Cc1ccc(S(=O)(=O)N[C@H]2CC[C@@H](CC(=O)N3CCN(c4ccccc4)CC3)O[C@@H]2CO)cc1 | – | –
N#C[C@H]1[C@H](c2ccccc2-c2ccccc2F)[C@H](CO)N1C(=O)C1CCOCC1 | – | –
CC=Cc1ccc2n(c1=O)C[C@H]1[C@H](CO)[C@@H](C(=O)NCCC)[C@@H]2N1S(=O)(=O)c1cn(C)cn1 (mixture of isomers) | – | –
C[C@H]1CN([C@@H](C)CO)C(=O)c2ccccc2-c2ccccc2CO[C@H]1CN(C)C(=O)c1cc(Cl)cc(Cl)c1 | -83.0 | –
C[C@@H]1CN([C@H](C)CO)C(=O)c2cc(NS(=O)(=O)c3cn(C)cn3)ccc2O[C@@H]1CN(C)C(=O)NC1CCCCC1 | – | ·
Cc1ccccc1S(=O)(=O)N1CC(=O)N2[C@H](CO)[C@H](c3ccc(C#Cc4ccccc4)cc3)[C@H]2C1 | – | –
O=C(c1cnccn1)N1CC(=O)N2[C@@H](CO)[C@H](c3ccc(C#CCC4CCCC4)cc3)[C@@H]2C1 | – | –
O=C(Cc1ccccn1)N1CC(=O)N2[C@H](CO)[C@@H](c3ccc(C#CCC4CCCC4)cc3)[C@@H]2C1 | – | –
O=C(Nc1cc(F)ccc1F)N1CC(=O)N2[C@@H](CO)[C@H](c3ccc(/C=C/c4ccccc4)cc3)[C@@H]2C1 | – | –
CCC(=O)N1CCC2(CC1)CN(Cc1ccc(Cl)cc1)[C@H](CO)c1[nH]c3cc(OC)ccc3c12 | -88.1 | –
C[C@@H]1CN([C@@H](C)CO)S(=O)(=O)c2ccc(/C=C/c3ccccc3)cc2O[C@H]1CN(C)C(=O)c1ccc2c(c1)OCO2 | -87 | –
CN(C)CC(=O)Nc1ccc2c(c1)[C@@H]1C[C@H](CC(=O)N(C)C)O[C@@H](CO)[C@@H]1O2 | – | –
Cc1ccc(S(=O)(=O)N(C)C[C@H]2OCCCC[C@@H](C)Oc3ccc(NS(=O)(=O)c4ccc(Cl)cc4)cc3C(=O)N([C@H](C)CO)C[C@@H]2C)cc1 | – | –
